Reference: PubChem BioAssay (EPA / NIEHS)
Records with an inconclusive call do not appear. Activity calls are given as the source filed them. Rule for the calls, unless noted: active = hit-call score of the fitted dose curve at least 0.9, where 1 is the maximum; inactive = score below 0.9.

Columns and labels:
[1] = ATG_NFI_CIS: Attagene CIS-FACTORIAL HepG2 Assay for human Nuclear Factor I (NFI) (AID 2282989); conditions: HepG2 cis-regulatory reporter, NFI response element transcription; actives raise or lower the signal
Summary of the method: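 Read-out: reporter mRNA via RT-PCR plus capillary electrophoresis with fluorescence detection. Transiently transfected HepG2 (endogenous TF activity on cis promoters), 24 h compound exposure; gain or loss of signal fitted against DMSO.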

[2] = target: Myc proto-oncogene protein (Homo sapiens) (UniProt P01106); assay: ATG_Myc_CIS: Attagene CIS-FACTORIAL HepG2 Assay for human Myelocytomatosis (Myc) Proto-Oncogene Transcription Factor (AID 2282990); conditions: HepG2, Attagene cis-reporter transcription factor activity; actives raise or lower the signal
Myc proto-oncogene protein (Homo sapiens), sequence (P01106 whole entry, looked up, the tested form may be a part): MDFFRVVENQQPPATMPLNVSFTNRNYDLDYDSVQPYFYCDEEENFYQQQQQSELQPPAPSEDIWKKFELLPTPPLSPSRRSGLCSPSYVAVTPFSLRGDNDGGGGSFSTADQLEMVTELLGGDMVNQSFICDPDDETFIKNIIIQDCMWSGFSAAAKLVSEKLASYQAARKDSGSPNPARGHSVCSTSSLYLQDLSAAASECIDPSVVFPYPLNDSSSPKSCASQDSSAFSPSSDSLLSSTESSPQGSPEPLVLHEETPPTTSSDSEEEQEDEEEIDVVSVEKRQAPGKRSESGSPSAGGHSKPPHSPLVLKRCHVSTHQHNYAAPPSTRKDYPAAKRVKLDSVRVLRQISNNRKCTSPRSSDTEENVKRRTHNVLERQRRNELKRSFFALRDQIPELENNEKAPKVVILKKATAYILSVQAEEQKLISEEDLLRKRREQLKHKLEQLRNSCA
Summary of the method: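 After 24 h chemical treatment of HepG2 cells carrying multiplexed cis-regulated reporter constructs, reporter transcripts quantified by RT-PCR and capillary electrophoresis of fluorescent fragments. Gain or loss fitted against DMSO baseline.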

[3] = ATG_NF_kB_CIS: Attagene CIS-FACTORIAL HepG2 Assay for human Nuclear Factor Kappa B (NF-kB) (AID 2282991); conditions: HepG2 Attagene cis-factorial NF-kB reporter mRNA; actives raise or lower the signal
Summary of the method: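 Measures mRNA induction of an NF-kB-responsive cis-element reporter in HepG2 cells transfected with multiple reporter units, sampled 24 h post-dosing; quantified by fluorescence after RT-PCR and capillary electrophoresis, fitted for activation or inhibition against DMSO.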

[4] = ATG_NRF2_ARE_CIS: Attagene CIS-FACTORIAL HepG2 Assay for human Nuclear Factor Erythroid 2 Related Factor 2 (NFR2) response to Antioxidant Response Elements (ARE) (AID 2282992); conditions: HepG2 Attagene ARE/NRF2 reporter, transcription factor activity; actives raise or lower the signal;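 for AC50: reporter mRNA level measured by RT-PCR and capillary electrophoresis fluorescence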
Summary of the method: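 Fluorescence intensity of reporter-specific cDNA fragments, separated by capillary electrophoresis, reflects mRNA induction in transfected HepG2 cells at 24 h. Activity is fitted bidirectionally, DMSO serving as baseline.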

[5] = ATG_Oct_MLP_CIS: Attagene CIS-FACTORIAL HepG2 Assay for human Octamer-Binding Transcription Factor (Oct) (AID 2282993); conditions: HepG2 Attagene cis-factorial Oct reporter, mRNA; actives raise or lower the signal
Summary of the method: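 Read-out: reporter mRNA via RT-PCR plus capillary electrophoresis of 6-FAM-labelled fragments. Transiently transfected HepG2, 24 h exposure, endogenous TF activity on cis elements. Gain or loss of signal fitted relative to DMSO.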

[6] = target: Cellular tumor antigen p53 (Homo sapiens) (UniProt P04637); assay: ATG_p53_CIS: Attagene CIS-FACTORIAL HepG2 Assay for human p53 Transcription Factor (AID 2282994); conditions: HepG2 p53 cis-element reporter, Attagene mRNA; actives raise or lower the signal
Cellular tumor antigen p53 (Homo sapiens), sequence (P04637 whole entry, looked up): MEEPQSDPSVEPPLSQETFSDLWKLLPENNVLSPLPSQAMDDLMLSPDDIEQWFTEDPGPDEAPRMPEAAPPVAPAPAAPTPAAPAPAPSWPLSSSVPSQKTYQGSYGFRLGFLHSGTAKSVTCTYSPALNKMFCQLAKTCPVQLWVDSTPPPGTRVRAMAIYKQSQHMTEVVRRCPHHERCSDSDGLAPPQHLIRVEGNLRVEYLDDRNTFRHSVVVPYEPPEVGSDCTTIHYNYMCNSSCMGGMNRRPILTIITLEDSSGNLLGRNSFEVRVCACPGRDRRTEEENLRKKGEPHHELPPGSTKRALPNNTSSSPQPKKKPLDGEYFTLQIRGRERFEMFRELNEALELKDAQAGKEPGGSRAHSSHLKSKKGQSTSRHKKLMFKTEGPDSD
Summary of the method: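 Transiently transfected HepG2 (multiple cis reporter transcription units); exposure 24 h; reporter RNA via RT-PCR, 6-FAM extension, 2 h HpaI digest at 37 C, CE detection; DMSO baseline.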

[7] = target: human Peroxisome Proliferator-activated Receptor delta (PPARd), PPARD (gene 5467) (UniProt Q03181); assay: ATG_PPARd_TRANS: Attagene TRANS-FACTORIAL HepG2 Assay for human Peroxisome Proliferator-activated Receptor delta (PPARd) (AID 2283002; active = hit-call score of the fitted dose curve at least 0.9, where 1 is the maximum)
human Peroxisome Proliferator-activated Receptor delta (PPARd), PPARD (gene 5467), sequence (Q03181 whole entry, looked up, the tested form may be a part): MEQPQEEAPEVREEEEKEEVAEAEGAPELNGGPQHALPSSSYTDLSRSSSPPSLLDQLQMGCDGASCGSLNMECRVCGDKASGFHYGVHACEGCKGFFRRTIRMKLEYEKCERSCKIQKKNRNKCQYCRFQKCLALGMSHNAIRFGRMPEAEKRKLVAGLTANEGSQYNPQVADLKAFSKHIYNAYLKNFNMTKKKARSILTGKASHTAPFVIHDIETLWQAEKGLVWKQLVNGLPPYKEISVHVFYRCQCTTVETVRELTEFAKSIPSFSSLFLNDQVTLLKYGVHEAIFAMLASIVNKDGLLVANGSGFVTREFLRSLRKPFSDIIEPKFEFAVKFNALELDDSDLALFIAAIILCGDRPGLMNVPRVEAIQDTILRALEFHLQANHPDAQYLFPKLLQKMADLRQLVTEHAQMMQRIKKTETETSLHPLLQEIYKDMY
Summary of the method: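 Read-out is induced reporter mRNA, quantified by RT-PCR with fluorescent labelling and capillary electrophoresis after 24 h dosing. Cells are HepG2 transiently carrying multiple GAL4-UAS reporter units driven by exogenous NR-GAL4 chimeras; DMSO serves as baseline.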

[8] = target: human Retinoic Acid Receptor beta (RARb), RARB (gene 5915) (UniProt P10826); assay: ATG_RARb_TRANS: Attagene TRANS-FACTORIAL HepG2 Assay for human Retinoic Acid Receptor beta (AID 2283004; active = hit-call score of the fitted dose curve at least 0.9, where 1 is the maximum)
human Retinoic Acid Receptor beta (RARb), RARB (gene 5915), sequence (P10826 whole entry, looked up, the tested form may be a part): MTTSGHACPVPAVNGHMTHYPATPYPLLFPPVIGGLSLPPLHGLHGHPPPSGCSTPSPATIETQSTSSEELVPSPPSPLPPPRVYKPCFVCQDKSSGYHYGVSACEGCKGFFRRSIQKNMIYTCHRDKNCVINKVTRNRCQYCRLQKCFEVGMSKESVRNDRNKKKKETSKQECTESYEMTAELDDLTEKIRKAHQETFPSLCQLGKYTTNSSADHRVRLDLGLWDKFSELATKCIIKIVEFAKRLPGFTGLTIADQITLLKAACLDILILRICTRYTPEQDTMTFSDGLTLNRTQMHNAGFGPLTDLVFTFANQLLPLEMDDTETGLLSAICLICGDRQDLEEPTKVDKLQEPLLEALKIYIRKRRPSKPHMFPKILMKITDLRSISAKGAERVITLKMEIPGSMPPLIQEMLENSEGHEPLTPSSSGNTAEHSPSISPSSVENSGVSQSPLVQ
Summary of the method: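 Fluorescent capillary-electrophoresis detection of GAL4-UAS reporter mRNA defines the endpoint, with induction over DMSO-treated wells scored as activity. Transiently transfected human hepatoma HepG2 cells expressing exogenous NR–Gal4 proteins are exposed to test chemicals for 24 h.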

[9] = target: Retinoic acid receptor alpha (Homo sapiens) (UniProt P10276); assay: ATG_RARa_TRANS: Attagene TRANS-FACTORIAL HepG2 Assay for human Retinoic Acid Receptor alpha (RARa) (AID 2283005; active = hit-call score of the fitted dose curve at least 0.9, where 1 is the maximum)
Retinoic acid receptor alpha (Homo sapiens), sequence (P10276 whole entry, looked up, the tested form may be a part): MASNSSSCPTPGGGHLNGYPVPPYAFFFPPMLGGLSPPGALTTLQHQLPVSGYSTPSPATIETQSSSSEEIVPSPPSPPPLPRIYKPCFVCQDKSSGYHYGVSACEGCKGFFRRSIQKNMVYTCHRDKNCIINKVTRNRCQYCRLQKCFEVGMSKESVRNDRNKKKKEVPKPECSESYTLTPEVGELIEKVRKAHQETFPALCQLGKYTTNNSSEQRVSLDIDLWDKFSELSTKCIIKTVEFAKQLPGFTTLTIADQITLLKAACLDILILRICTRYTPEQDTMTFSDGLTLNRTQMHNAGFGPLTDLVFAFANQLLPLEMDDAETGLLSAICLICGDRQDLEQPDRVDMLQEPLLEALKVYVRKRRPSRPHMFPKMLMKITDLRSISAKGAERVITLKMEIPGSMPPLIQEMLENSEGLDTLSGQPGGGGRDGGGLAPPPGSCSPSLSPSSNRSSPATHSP
Summary of the method: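 Reporter transcripts, measured by RT-PCR with fluorescent labeling and capillary electrophoresis after 24 h dosing, reflect activity of an exogenous human RARa–GAL4 fusion in transiently transfected HepG2. Fitted for increase relative to DMSO.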

[10] = target: Nuclear receptor subfamily 1 group I member 2 (Homo sapiens) (UniProt O75469); assay: ATG_PXR_TRANS: Attagene TRANS-FACTORIAL HepG2 Assay for human Pregnane X Receptor (PXR) (AID 2283008; active = hit-call score of the fitted dose curve at least 0.9, where 1 is the maximum)
Nuclear receptor subfamily 1 group I member 2 (Homo sapiens), sequence (O75469 whole entry, looked up, the tested form may be a part): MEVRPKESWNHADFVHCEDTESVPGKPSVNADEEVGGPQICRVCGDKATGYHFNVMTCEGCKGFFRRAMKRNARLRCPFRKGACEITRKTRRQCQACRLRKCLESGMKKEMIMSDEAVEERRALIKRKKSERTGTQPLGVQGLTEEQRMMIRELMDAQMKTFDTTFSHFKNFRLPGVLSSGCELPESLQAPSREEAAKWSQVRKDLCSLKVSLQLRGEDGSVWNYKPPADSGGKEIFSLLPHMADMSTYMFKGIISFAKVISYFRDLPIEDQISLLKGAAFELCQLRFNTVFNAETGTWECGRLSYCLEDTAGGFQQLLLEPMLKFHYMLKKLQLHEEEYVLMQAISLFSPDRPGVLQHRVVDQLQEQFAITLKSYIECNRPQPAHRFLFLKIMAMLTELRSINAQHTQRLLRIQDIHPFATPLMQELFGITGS
Summary of the method: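 Transient HepG2 transfectants carrying multiplexed reporter transcription units; PXR activity read through a Gal4 chimera. 24 h exposure. RT-PCR/CE fluorescence; upward curve fit referenced to DMSO.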

[11] = target: human Retinoic Acid Receptor gamma (RARg), RARG (gene 5916) (UniProt P13631); assay: ATG_RARg_TRANS: Attagene TRANS-FACTORIAL HepG2 Assay for human Retinoic Acid Receptor gamma (RARg) (AID 2283009; active = hit-call score of the fitted dose curve at least 0.9, where 1 is the maximum)
human Retinoic Acid Receptor gamma (RARg), RARG (gene 5916), sequence (P13631 whole entry, looked up, the tested form may be a part): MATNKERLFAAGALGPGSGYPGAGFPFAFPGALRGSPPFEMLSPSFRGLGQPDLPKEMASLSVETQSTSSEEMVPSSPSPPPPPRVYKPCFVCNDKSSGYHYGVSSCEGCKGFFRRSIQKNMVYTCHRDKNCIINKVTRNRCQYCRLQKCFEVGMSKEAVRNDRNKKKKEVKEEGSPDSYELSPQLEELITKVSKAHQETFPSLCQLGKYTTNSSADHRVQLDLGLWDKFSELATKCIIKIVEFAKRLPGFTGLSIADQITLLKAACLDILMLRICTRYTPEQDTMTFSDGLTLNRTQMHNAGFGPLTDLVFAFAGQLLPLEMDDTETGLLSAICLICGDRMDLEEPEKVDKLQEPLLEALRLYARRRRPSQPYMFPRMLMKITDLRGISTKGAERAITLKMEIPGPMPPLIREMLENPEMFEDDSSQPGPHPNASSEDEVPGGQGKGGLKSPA
Summary of the method: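 Transactivation of exogenous RARg-Gal4 fusion measured as reporter transcript induction after 24 h in transfected HepG2 cells. RNA reverse-transcribed, amplified, fluorescently labeled and resolved by capillary electrophoresis; increase relative to DMSO.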

[12] = target: human RAR-related Orphan Receptor beta (RORb), RORB (gene 6096) (UniProt Q92753); assay: ATG_RORb_TRANS: Attagene TRANS-FACTORIAL HepG2 Assay for human RAR-related Orphan Receptor beta (RORb) (AID 2283010; active = hit-call score of the fitted dose curve at least 0.9, where 1 is the maximum)
human RAR-related Orphan Receptor beta (RORb), RORB (gene 6096), sequence (Q92753 whole entry, looked up, the tested form may be a part): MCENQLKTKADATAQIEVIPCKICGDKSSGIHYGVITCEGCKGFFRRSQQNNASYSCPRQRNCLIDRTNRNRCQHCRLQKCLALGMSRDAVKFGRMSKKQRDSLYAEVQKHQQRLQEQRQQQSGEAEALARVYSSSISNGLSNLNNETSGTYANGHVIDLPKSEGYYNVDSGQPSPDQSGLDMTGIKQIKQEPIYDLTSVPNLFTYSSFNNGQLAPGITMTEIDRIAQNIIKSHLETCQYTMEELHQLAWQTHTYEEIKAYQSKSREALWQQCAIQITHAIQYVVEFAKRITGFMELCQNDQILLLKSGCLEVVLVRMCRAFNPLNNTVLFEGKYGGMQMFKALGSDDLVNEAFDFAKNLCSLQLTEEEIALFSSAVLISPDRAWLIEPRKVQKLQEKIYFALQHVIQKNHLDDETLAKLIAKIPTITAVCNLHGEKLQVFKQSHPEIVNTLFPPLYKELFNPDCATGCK
Summary of the method: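 Read-out is reporter mRNA induction, quantified by RT-PCR with fluorescent capillary electrophoresis, 24 h post-dose in transiently transfected HepG2 expressing exogenous NR-Gal4 chimera. Activity fitted upward versus DMSO.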

[13] = target: Peroxisome proliferator-activated receptor gamma (Homo sapiens) (UniProt P37231); assay: ATG_PPARg_TRANS: Attagene TRANS-FACTORIAL HepG2 Assay for human Peroxisome Proliferator-activated Receptor-gamma (PPARg) (AID 2283007; active = hit-call score of the fitted dose curve at least 0.9, where 1 is the maximum)
Peroxisome proliferator-activated receptor gamma (Homo sapiens), sequence (P37231 whole entry, looked up, the tested form may be a part): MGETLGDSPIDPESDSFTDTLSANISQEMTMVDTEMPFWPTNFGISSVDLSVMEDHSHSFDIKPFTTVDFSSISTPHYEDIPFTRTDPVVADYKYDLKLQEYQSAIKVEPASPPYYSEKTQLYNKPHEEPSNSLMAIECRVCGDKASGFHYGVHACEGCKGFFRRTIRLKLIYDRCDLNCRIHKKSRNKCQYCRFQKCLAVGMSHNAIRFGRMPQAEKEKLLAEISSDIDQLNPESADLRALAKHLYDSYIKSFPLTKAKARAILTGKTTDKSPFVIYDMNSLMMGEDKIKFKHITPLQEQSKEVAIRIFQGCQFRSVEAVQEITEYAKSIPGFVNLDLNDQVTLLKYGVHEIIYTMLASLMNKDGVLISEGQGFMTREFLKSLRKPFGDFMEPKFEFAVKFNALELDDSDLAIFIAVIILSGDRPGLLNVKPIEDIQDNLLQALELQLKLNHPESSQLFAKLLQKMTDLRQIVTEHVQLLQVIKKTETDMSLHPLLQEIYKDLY
Summary of the method: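 Gain-of-signal endpoint relative to DMSO, derived from reporter mRNA levels quantified by RT-PCR and capillary electrophoresis. Cells were HepG2 transiently expressing a chimeric NR-Gal4 construct with GAL4-UAS reporters, exposed to chemicals for 24 h.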

C=CC[N+](C)(C)CC=C
outcome [1]: inactive | outcome [2]: inactive | outcome [3]: inactive | outcome [4]: inactive | outcome [5]: inactive | outcome [6]: inactive | outcome [7]: inactive | outcome [8]: inactive | outcome [9]: inactive | outcome [10]: inactive | outcome [11]: inactive | outcome [12]: inactive

FC1(F)C(F)(F)C(F)(F)C2(F)C(F)(C1(F)F)C(F)(F)C(F)(F)C1(F)C(F)(F)C(F)(F)C(F)(F)C(F)(F)C12F (stereo unspecified)
outcome [1]: inactive | outcome [2]: inactive | outcome [3]: inactive | outcome [4]: inactive | outcome [5]: inactive | outcome [6]: inactive | outcome [7]: inactive | outcome [10]: inactive

ClCCCl
outcome [1]: inactive | outcome [2]: inactive | outcome [3]: inactive | outcome [4]: inactive | outcome [5]: inactive | outcome [6]: inactive | outcome [7]: inactive | outcome [13]: inactive | outcome [10]: inactive | outcome [12]: inactive

CC(C)(C)NC(N)=O
outcome [1]: inactive | outcome [2]: inactive | outcome [3]: inactive | outcome [4]: inactive | outcome [5]: inactive | outcome [6]: inactive | outcome [7]: inactive | outcome [10]: inactive

C[C@]12CC[C@H]3[C@@H](CCC4=CC(=O)CC[C@@]43C)[C@@H]1CC[C@@H]2C(=O)CO
outcome [1]: inactive | outcome [2]: inactive | outcome [3]: inactive | outcome [4]: inactive | outcome [5]: inactive | AC50 [6]: 42.5 µM (active) | outcome [7]: inactive | outcome [13]: inactive | AC50 [10]: 2.12 µM (active)

C=C(C)[C@@H]1CCC2=CC(=O)C[C@@H](C)[C@]2(C)C1
outcome [1]: inactive | outcome [2]: inactive | outcome [3]: inactive | AC50 [4]: 80.7 µM (active) | outcome [5]: inactive | outcome [6]: inactive | outcome [7]: inactive | outcome [13]: inactive | outcome [10]: inactive
